The structures appear in SMILES notation. Unmarked numbers belong to inactive results. Records with an inconclusive call do not appear. Active and inactive are the calls of the source. Unless noted, the call rests on the fitted dose curve; in most records, active means well fitted curve in the direction sought with a large enough effect in the repeat runs; inconclusive means weak or mixed curves; inactive means no such curve, though single readings can be large; an effect the other way counts as inactive or inconclusive.

Assay [1] in a line: qHTS assay to identify small molecule agonists of the hypoxia (HIF-1) signaling pathway - cell viability counter screen (AID 1224844; calls by dose curve; further: nearly all actives have a fitted effect of over 50% in size). The note with it: HRE-bla ME-180 viability, CellTiter-Glo luminescence, 17 h; series mostly up to 76.8 µM. In outline: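 Same wells as the HIF-1 reporter screen; ME-180 cells carrying HRE-bla, 17 hr treatment at 37C; CellTiter-Glo luminescence read after 30 min at room temperature.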

Assay [2] can be described thus: qHTS assay to identify small molecule agonists of H2AX (AID 1224845; active means well fitted activation curve with a large enough effect in the signal ratio in the repeat runs, not every such curve was filed as active; the % refers to the signal ratio). The conditions noted are these: CHO-K1 phospho-H2AX Ser139 HTRF, 3 h; series mostly up to 154 µM. In outline:
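Wild-type CHO-K1 cells, plated overnight, exposed 3hr at 37C to 15 concentrations (0.76% DMSO final). Lysed, then HTRF anti-pH2AX (S139) cryptate and anti-H2AX-d2 antibodies, 24 hr room temperature; 665/620 nm emission read.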

A short description of assay [3]: qHTS assay to identify small molecule agonists of the hypoxia (HIF-1) signaling pathway (AID 1224846; active means well fitted activation curve with a large enough effect in the signal ratio in the repeat runs, not every such curve was filed as active; the % refers to the signal ratio). The note with it: HRE-bla ME-180 cells, beta-lactamase ratio, 17 h; series mostly up to 76.8 µM. In outline:
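In ME-180 cells bearing an HRE-bla construct, 17 h treatment with DMSO-dissolved compounds at 37C was followed by CCF4-AM loading to quantify reporter induction.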

Assay [4] in a line: qHTS assay to identify small molecule agonists of H2AX - cell viability counter screen (AID 1224847; calls by dose curve; further: top concentration of the series differs between compounds; nearly all actives have a fitted effect of over 30% in size). The conditions noted are these: CHO-K1 viability, CellTiter-Glo luminescence, 3 h; series mostly up to 154 µM. Summed up: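 Cells plated first: CHO-K1, 1000 per well in 10% FBS medium, incubated overnight at 37C. Then 15-point compound titration added (final DMSO 0.76%) for 3 hr. Finally CellTiter-Glo added and luminescence read.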
(In qHTS, concentration-response curves come from the screen itself.)

A short description of assay [5]: qHTS RealTime-Glo MT Cell Viability Assay in HEK293 cells - 32 hour (AID 1224868). Further: top concentration of the series differs between compounds; nearly all actives have a fitted effect of over 50% in size. The note with it: RealTime-Glo luminescence; series mostly up to 76.8 µM. In outline:
(§1)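 Assay medium contained NanoLuc luciferase plus cell-permeant prosubstrate, added with HEK293 cells at 600 cells/well. After 5 h at 37 C/5% CO2 compounds were added; plates stayed at 37 C for 40 h with serial luminescence reads.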

Assay [6] can be described thus: A CellTox Green Cytotoxicity Assay to monitor cytotoxicity in HEK293 cells - 0 hour (AID 1224869). Further: nearly all actives have a fitted effect of over 50% in size. The conditions noted are these: CellTox Green fluorescence; series mostly up to 76.8 µM. Summed up:
(§2)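 Homogeneous no-lysis format: HEK293 cell suspension mixed with CellTox Green reagent, seeded, incubated 5 h at 37 C/5% CO2, then dosed by pintool with compound in DMSO.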

Assay [7] is described as follows: qHTS RealTime-Glo MT Cell Viability Assay in HepG2 cells - 40 hour (AID 1224870). Further: nearly all actives have a fitted effect of over 50% in size. The conditions noted are these: RealTime-Glo luminescence; series mostly up to 76.8 µM. Summed up: (§3)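 HepG2 cells (600/well) mixed with RealTime-Glo MT reagent, settled 5 h at 37 C/5% CO2 before compound addition. Nonlytic NanoLuc luminescence from viable-cell prosubstrate reduction read repeatedly during 40 h treatment at 37 C.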

The nature of assay [8]: A CellTox Green Cytotoxicity Assay to monitor cytotoxicity in HEK293 cells - 40 hour (AID 1224871). Further: nearly all actives have a fitted effect of over 45% in size. The note with it: CellTox Green fluorescence; series mostly up to 76.8 µM. Summed up:
as §2

A short description of assay [9]: qHTS RealTime-Glo MT Cell Viability Assay in HEK293 cells - 16 hour (AID 1224872). The conditions noted are these: RealTime-Glo luminescence; series mostly up to 76.8 µM. In outline: as §1
The nature of assay [10]: qHTS RealTime-Glo MT Cell Viability Assay in HEK293 cells - 40 hour (AID 1224874). Further: nearly all actives have a fitted effect of over 50% in size. The note with it: RealTime-Glo luminescence; max response: active compounds read low. Summed up: (§4)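 Measured as luminescence from the same continuously cultured HEK293 wells at successive time points (0, 8, 16, 24, 32, 40 h) after compound addition. Reagent present from seeding; dosing at 5 h; incubation 37 C.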

The nature of assay [11]: A CellTox Green Cytotoxicity Assay to monitor cytotoxicity in HEK293 cells - 24 hour (AID 1224875). Further: nearly all actives have a fitted effect of over 45% in size. The note with it: CellTox Green fluorescence; series mostly up to 76.8 µM. Summed up:
as §2

A short description of assay [12]: A CellTox Green Cytotoxicity Assay to monitor cytotoxicity in HepG2 cells - 16 hour (AID 1224876). Further: nearly all actives have a fitted effect of over 45% in size. The note with it: CellTox Green fluorescence; series mostly up to 76.8 µM. Summed up:
(§5)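 Fluorescent DNA-binding dye, 600 HepG2 cells/well, 5 h preincubation then compound in DMSO; same plates read at 0–40 h, 37 C.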

Assay [13] can be described thus: qHTS RealTime-Glo MT Cell Viability Assay in HepG2 cells - 32 hour (AID 1224877). Further: nearly all actives have a fitted effect of over 55% in size. The note with it: RealTime-Glo luminescence; series mostly up to 76.8 µM. In outline:
(§6)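 qHTS, HepG2, 600 cells/well, RealTime-Glo (NanoLuc + prosubstrate) added with cells; 5 h preincubation; DMSO compound addition; 37 C; luminescence at 0/8/16/24/32/40 h.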

The nature of assay [14]: A CellTox Green Cytotoxicity Assay to monitor cytotoxicity in HepG2 cells - 24 hour (AID 1224878). Further: nearly all actives have a fitted effect of over 45% in size. The conditions noted are these: CellTox Green fluorescence; series mostly up to 76.8 µM. Summed up: as §5
The nature of assay [15]: A CellTox Green Cytotoxicity Assay to monitor cytotoxicity in HepG2 cells - 40 hour (AID 1224879). Further: nearly all actives have a fitted effect of over 40% in size. The note with it: CellTox Green fluorescence; series mostly up to 76.8 µM. In outline: as §5
The nature of assay [16]: qHTS RealTime-Glo MT Cell Viability Assay in HEK293 cells - 0 hour (AID 1224880). The note with it: RealTime-Glo luminescence; series mostly up to 76.8 µM. Summed up: as §4
A short description of assay [17]: qHTS RealTime-Glo MT Cell Viability Assay in HepG2 cells - 24 hour (AID 1224867). Further: nearly all actives have a fitted effect of over 50% in size. The note with it: RealTime-Glo luminescence; series mostly up to 76.8 µM. In outline: as §6
Assay [18] in a line: qHTS RealTime-Glo MT Cell Viability Assay in HepG2 cells - 8 hour (AID 1224873). Further: nearly all actives have a fitted effect of over 55% in size. The conditions noted are these: RealTime-Glo luminescence; series mostly up to 76.8 µM. Summed up:
as §3

A short description of assay [19]: qHTS assay to identify small molecule antagonists of the estrogen related receptor (ERR) signaling pathway from Tox21 library (AID 1224848). Further: nearly all actives have a fitted effect of over 50% in size. Further: potency means the concentration at half of the fitted maximal effect. The note with it: ERR reporter cell line, luciferase antagonist mode, 18 h; series mostly up to 92.4 µM. In outline: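 Compounds dissolved in DMSO are pin-transferred onto ERR reporter cells (2,000 per well) that have settled for 6 h at 37 C. Plates then incubate 18 h at 37 C before ONE-Glo luciferase reagent and a luminescence read 30 min later.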

A short description of assay [20]: qHTS assay to identify small molecule agonists of the estrogen related receptor (ERR) signaling pathway from Tox21 library (AID 1224849; calls by dose curve; further: nearly all actives have a fitted effect of over 15% in size). The note with it: ERR reporter cell line, ONE-Glo luciferase, 18 h; at 92.4 µM (top of the series) unless noted. In outline: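 Reporter cells (ERR, NTP source) treated with Tox21 10K compounds 18 h, 37 C. Readout: ONE-Glo luminescence, 30 min RT.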
On the % scale 0 is the no-effect control and ±100 the full control effect.

Consider `CCOC(=O)C(=O)CCc1ccccc1`, for which the Potency entry in assay [1], in assay [2], in assay [3], in assay [4], in assay [5] and in assay [6] was “inactive” throughout. The Potency entry in assay [7], in assay [8], in assay [9], in [11], in [12] and in assay [13] was “inactive” each time. The Potency entry in assay [14], in assay [15] and in assay [16] was “inactive” throughout. For the same compound, in assay [10], the max response was 0.79%.

Turning to `c1ccc(C(O[C@H]2CCCN(CCc3ccc4c(c3)OCO4)C2)c2ccccc2)cc1`, the Potency result in assay [1], in assay [2], in assay [3], in [17], in assay [6] and in assay [7] was “inactive” in each case. Moreover, the Potency entry in assay [8], in assay [18], in [11], in assay [13] and in assay [16] was “inactive” in each case. In assay [10], the max response is -24.8%.

In the case of `C#Cc1cccc(Nc2ncnc3cc(OCCOC)c(OCCOC)cc23)c1`, the Potency entry in assay [1], in assay [2], in assay [3], in assay [17], in assay [5] and in assay [6] was “inactive” throughout. For the same compound, the Potency entry in assay [7], in assay [8], in [9], in [18], in assay [11] and in assay [12] was “inactive” each time. In addition, the Potency entry in assay [13], in assay [14], in assay [15] and in assay [16] was “inactive” in each case. Further, the Potency in assay [19] is 6.68 µM (active). Also, the activity change, positive = activation in assay [20] is -38.1% [at 42.5 µM]. Besides, the max response in assay [10] was -23.8%.

As to `CC1=CC=C(C(C)C)CC1`, the Potency result in [1], in assay [2], in [3], in assay [4], in assay [5] and in [6] was “inactive” in each case. Also, the Potency entry in assay [7], in [9], in [18], in assay [11], in assay [12] and in assay [13] was “inactive” throughout. For the same compound, the Potency entry in [14] and in [15] was “inactive” each time. The max response in [10] is 1.32%.

Consider `C=CCOC(=O)CCC1CCCCC1`, for which the Potency result in assay [1], in [2], in [3], in assay [19], in assay [17] and in assay [5] was “inactive” throughout. The Potency result in assay [6], in [7], in [8], in assay [9], in [11] and in assay [13] was “inactive” throughout. The Potency result in assay [14], in [15] and in assay [16] was “inactive” each time. Further, the activity change, positive = activation in [20] is -4.2%. Further, the max response in assay [10] is 4.81%.

For `COc1ccc(C(=O)N2CCN(CC(=O)N3CCOCC3)CC2)cc1`, the Potency result in [1], in [2], in [3], in [19], in assay [17] and in assay [5] was “inactive” in each case. Besides, the Potency result in [6], in [7], in assay [8], in assay [9], in assay [11] and in [13] was “inactive” in each case. The Potency entry in [14] and in assay [15] was “inactive” throughout. In addition, the activity change, positive = activation in [20] is 4.84% [at 42.5 µM]. The max response in [10] is 2.37%.

For `CC(=O)[O][Al]`, the Potency result in [1], in assay [2], in [4], in assay [19], in assay [17] and in assay [5] was “inactive” in each case. The Potency entry in assay [6], in assay [7], in [8], in assay [9], in assay [18] and in [11] was “inactive” in each case. Besides, the Potency entry in assay [12], in [13], in assay [14], in assay [15] and in assay [16] was “inactive” in each case. For the same compound, the activity change, positive = activation in assay [20] is 0.0434%. Besides, the max response in assay [10] is 3.87%.

On to `O=C1c2ccccc2S(=O)(=O)N1CCCCN1CCN(c2ncccn2)CC1`, for which the Potency entry in [1], in assay [2], in assay [3], in assay [4], in assay [5] and in [6] was “inactive” throughout. The Potency result in assay [7], in assay [8], in [9], in assay [18], in assay [11] and in assay [13] was “inactive” each time. Moreover, the Potency result in assay [14], in [15] and in assay [16] was “inactive” each time. Besides, the max response in assay [10] is -0.801%.

The values above are taken from PubChem BioAssay (Tox21).
